# PubChem BioAssay
# Target: Fibroblast growth factor 10 (Homo sapiens) (UniProt O15520)
# Assay: compounds binding fibroblast growth factor 10 – biochemical, small-molecule microarray, 635 nm fluorescence, primary screen (AID 1102)
# Conditions: FGF10 binding, fluorescence 635 nm, higher = more signal
# Chain of Fibroblast growth factor 10 (Homo sapiens) (O15520 whole entry, looked up): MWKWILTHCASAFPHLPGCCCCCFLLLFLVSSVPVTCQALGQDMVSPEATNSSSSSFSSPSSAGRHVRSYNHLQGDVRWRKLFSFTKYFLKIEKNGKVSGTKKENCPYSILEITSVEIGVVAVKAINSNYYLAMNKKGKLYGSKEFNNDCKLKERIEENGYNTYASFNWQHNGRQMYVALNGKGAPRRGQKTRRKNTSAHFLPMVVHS
row,SMILES,composite z-score
1,COC(=O)C(CC#Cc1ccc2c(c1)[C@]1(C(=O)N2)[C@H](c2ccc(O)cc2)N2[C@H](c3ccccc3)[C@H](c3ccccc3)OC(=O)[C@H]2[C@@H]1C(N)=O)C(=O)OC,-1.48
2,O=C1C2C=CC(C(O)c3ccc(Br)cc3)N(Nc3ccccc3)C2C(=O)N1c1ccccc1 (centres undefined),0.295
3,O=C(O)[C@@]1(Cc2ccccc2)COC(c2ccc(OCCCO)cc2)=N1,-0.38
4,COC(=O)c1ccc(OC)c(/C=C\CC(CCc2ccccc2)OC(=O)c2ccncc2)c1 (centres undefined),0.253
5,COC(=O)[C@@]1(Cc2ccc(OC)cc2)[C@H]2c3cc(C(=O)N4CCCC4)n(CCc4ccc(O)c(OC)c4)c3C[C@H]2CN1C(=O)c1ccccc1,-0.317
6,C[N+](C)(C)CCCC[C@@H]1NC(=O)[C@H]2C[C@@H](C(=O)NCCCCCCN)[C@@H](c3cccc(OCCO)c3)N2C1=O,1.17
7,COC(=O)[C@]1(Cc2ccccc2N=[N+]=[N-])N=C(c2ccc(OCCCO)cc2)O[C@@H]1c1ccccc1,-0.261
8,CC(C)N1C(=O)c2ccccc2[C@](C)(C(=O)O)[C@@H]1c1ccc(CO)cc1,-0.756
9,COc1ccc(C(=O)Nc2ccc3c(c2)[C@]2(O[C@@H](CCO)[C@H]([Si](C)(C)c4ccc(OC)cc4)[C@H]2C)C(=O)N3Cc2ccccc2)cc1,0.572

# System: glycogen synthase kinase-3 (GSK3A per assay name; protocol says GSK3B)
# Assay: compounds binding glycogen synthase kinase-3 – biochemical, small-molecule microarray, 635 nm fluorescence, GSK3A, primary screen (AID 1103); further: the record names both GSK3A and GSK3B
# Conditions: fluorescence 635 nm, higher = more signal
row,SMILES,composite z-score
1,CCOC(=O)C[C@H]1[C@H](OC(=O)c2ccccc2-c2ccccc2)[C@@H](NC(=O)c2ccccc2)c2cc(OCCCO)ccc2N1C(=O)Cc1ccc(OC)cc1,-0.519
2,C=CCC(OC(C)=O)[C@@H]1[C@@H](N(Cc2ccc(-c3cccc(C(F)(F)F)c3)o2)C(=O)c2cccc3ccccc23)c2cc(OCCCO)ccc2N1C(=O)c1ccc(-c2ccccc2)cc1 (some centres undefined),-0.579
3,C[C@H]1ON(c2ccccc2)[C@@H](c2ccccc2)[C@@H]1C(=O)N1C(=O)OC[C@@H]1c1ccccc1,0.363
4,COCCOC(=O)N1C(=O)[C@@]2(c3cc(C#CCNC(N)=O)ccc31)[C@H](C(N)=O)[C@H]1C(=O)O[C@H](c3ccccc3)[C@H](c3ccccc3)N1[C@@H]2c1ccc(OCCO)cc1,0.737
5,CCCC=C(CCC)[C@@H](NS(=O)(=O)c1cccc2cccnc12)c1ccc(C(=O)OC)cc1,0.0656
6,CCOC(=O)C1=CC[C@@H](c2ccccc2)N(S(=O)(=O)c2ccc(C)cc2)[C@H]1C=C(C)C,0.604
7,C#CCNS(=O)(=O)N(C)C,0.642
8,O=C1O[C@H](c2ccccc2)[C@H](c2ccccc2)N2[C@H]1[C@@H](C(=O)N1CCN(c3ncccn3)CC1)[C@]1(C(=O)Nc3ccc(C#CCCO)cc31)[C@H]2c1ccc(OCCO)cc1,1.28
9,COCCOC(=O)N1C(=O)[C@@]2(c3cc(C#CC4(O)CCCCCC4)ccc31)[C@H](C(=O)N1CCN(c3ncccn3)CC1)[C@H]1C(=O)O[C@H](c3ccccc3)[C@H](c3ccccc3)N1[C@@H]2c1ccc(O)cc1,0.235
10,Cc1cc(C)c(C(O)C2C=CC3C(=O)N(c4ccccc4)C(=O)C3N2Nc2ccc([N+](=O)[O-])cc2)c(C)c1 (centres undefined),1.3
11,Cc1ccc(S[C@]2(C(=O)O)CC(=O)N(C3CCCCC3)[C@@H]2c2ccc(CO)cc2)cc1,0.739
12,CCOc1cc(C(O)C2C=CC3C(=O)NC(=O)C3N2Nc2ccccn2)ccc1O (centres undefined),0.156
13,CC(=O)NCCCC[C@@H]1NC(=O)[C@@H]2C[C@H](C(=O)NCCCC[N+](C)(C)C)[C@H](c3cccc(OCCO)c3)N2C1=O,-0.57
14,COc1ccc([Si](C)(C)[C@@H]2[C@@H](CC(=O)N(CCO)Cc3ccccc3)O[C@]3(C(=O)N(Cc4ccc(N5CCOC5=O)cc4)c4ccccc43)[C@H]2C)cc1,0.218
15,COC(=O)[C@]1(Cc2ccccc2CN=[N+]=[N-])N=C(c2ccc(OCCCO)cc2)O[C@@H]1c1ccccc1CN=[N+]=[N-],0.419
16,CN(C)C(=O)[C@]1(Cc2ccccc2N=[N+]=[N-])N=C(c2ccc(OCCCO)cc2)O[C@@H]1c1ccccc1CN=[N+]=[N-],1.32
17,CC(C)(C)OC(=O)CC[C@@]1(C(=O)N2CCCCC2)N=C(c2ccc(OCCCO)cc2)O[C@@H]1c1ccccc1CN=[N+]=[N-],0.53
18,CCN(CC)c1ccc(N2CC=CC34O[C@@H]5/C=C\CCCOC(=O)C5[C@H]3C(=O)N(CCCCCO)[C@@H]4C2=O)cc1 (some centres undefined),-1.4

row,SMILES,composite z-score
1,[N-]=[N+]=Nc1ccccc1C[C@]1(C(=O)NCCN2CCOCC2)N=C(c2ccc(OCCCO)cc2)O[C@H]1c1ccccc1N=[N+]=[N-],1.29
2,COC(=O)[C@]1(Cc2ccccc2CN=[N+]=[N-])N=C(c2ccc(OCCCO)cc2)O[C@@H]1c1ccccc1,-1.08
3,COCCOC(=O)N1C(=O)[C@@]2(c3cc(C#Cc4ccc(OC)cc4)ccc31)[C@H](C(=O)N1CCc3cc(OC)c(OC)cc3C1)[C@H]1C(=O)O[C@H](c3ccccc3)[C@H](c3ccccc3)N1[C@@H]2c1ccc(O)cc1,1.21
4,COCCOC(=O)N1C(=O)[C@@]2(c3cc(C#CCCO)ccc31)[C@H](C(=O)NC[C@H](O)c1ccccc1)[C@H]1C(=O)O[C@H](c3ccccc3)[C@H](c3ccccc3)N1[C@@H]2c1ccccc1OCCO,1.33
5,COc1ccccc1CN1C(=O)c2ccccc2[C@@H](C(=O)NCC(C)C)[C@@H]1c1ccc(CO)cc1,-0.0674
6,C=CCN1C(=O)[C@@]2(O[C@@H](CCn3cc([C@H](O)c4ccccc4)nn3)[C@H]([Si](C)(C)c3ccc(OC)cc3)[C@H]2C)c2cc(NC(=O)c3ccc(OC)cc3)ccc21,0.0579
7,O=C(O)[C@]1(CCS(=O)(=O)c2ccccc2)N=C(c2ccc(OCCCO)cc2)O[C@@H]1c1ccccc1,0.439
8,CN(C)CCCN1C(=O)[C@@]2(Cc3ccccc31)c1ccccc1C(=O)N(Cc1ccccc1)[C@H]2c1ccc(CO)cc1,0.54
9,COC(=O)C(CC#Cc1ccc2c(c1)[C@]1(C(=O)N2)[C@H](c2ccc(O)cc2)N2[C@H](c3ccccc3)[C@H](c3ccccc3)OC(=O)[C@H]2[C@@H]1C(N)=O)C(=O)OC,-1.29
10,O=C1C2C=CC(C(O)c3ccc(Br)cc3)N(Nc3ccccc3)C2C(=O)N1c1ccccc1 (centres undefined),0.435
11,O=C(O)[C@@]1(Cc2ccccc2)COC(c2ccc(OCCCO)cc2)=N1,-0.835
12,COC(=O)c1ccc(OC)c(/C=C\CC(CCc2ccccc2)OC(=O)c2ccncc2)c1 (centres undefined),-0.453
13,COC(=O)[C@@]1(Cc2ccc(OC)cc2)[C@H]2c3cc(C(=O)N4CCCC4)n(CCc4ccc(O)c(OC)c4)c3C[C@H]2CN1C(=O)c1ccccc1,-0.175
14,C[N+](C)(C)CCCC[C@@H]1NC(=O)[C@H]2C[C@@H](C(=O)NCCCCCCN)[C@@H](c3cccc(OCCO)c3)N2C1=O,1.33
15,COC(=O)[C@]1(Cc2ccccc2N=[N+]=[N-])N=C(c2ccc(OCCCO)cc2)O[C@@H]1c1ccccc1,0.196
16,CC(C)N1C(=O)c2ccccc2[C@](C)(C(=O)O)[C@@H]1c1ccc(CO)cc1,-1.23
17,COc1ccc(C(=O)Nc2ccc3c(c2)[C@]2(O[C@@H](CCO)[C@H]([Si](C)(C)c4ccc(OC)cc4)[C@H]2C)C(=O)N3Cc2ccccc2)cc1,0.3
